Reference: PubChem BioAssay AID489008 (National Center for Advancing Translational Sciences (NCATS), 2010)
Results filed as inconclusive are left out. The source made the active and inactive calls. Calls come from the whole dose curve; as a rule, active = well fitted inhibition curve with a large enough effect; inconclusive = small, poorly fitted or top-dose-only effect; inactive = flat fitted curve, though single readings scatter.

Target: Ferritin light chain (Equus caballus) (UniProt P02791)
Experiment: Confirmation Assay for Identification of Novel General Anesthetics; note: nearly all actives have a fitted effect of over 40% in size
Conditions: apoferritin 1-aminoanthracene fluorescence displacement
In short: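 Horse apoferritin (10 uM) pre-loaded with 1-AMA (50% saturated, PBS) exposed to compounds 10 min at room temperature; loss of 1-AMA fluorescence (380/535 nm) scaled between free and bound ligand, curves fitted with Hill equation.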
Potency is the fitted concentration of half-maximal effect.

Sequence of Ferritin light chain (Equus caballus) (P02791 2-175 limits assumed): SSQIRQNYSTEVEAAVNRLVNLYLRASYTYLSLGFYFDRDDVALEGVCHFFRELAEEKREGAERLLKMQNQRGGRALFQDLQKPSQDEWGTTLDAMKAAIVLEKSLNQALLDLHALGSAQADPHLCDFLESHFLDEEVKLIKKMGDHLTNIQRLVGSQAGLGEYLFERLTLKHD

Potency, active:
Cc1ccc(C2=NN(CC(=O)NCc3cccs3)C(=O)CC2)cc1 7.08 µM
O=C(CSc1ccc(F)cc1)NC12CC3CC(CC(C3)C1)C2 15.8 µM
Nc1nc(SCc2ccc(Cl)cc2)ns1 12.6 µM
CC(C)c1ccc(NC(=O)C2CC3CCC2C3)cc1 (stereo not drawn) 31.6 µM
Cc1cc(C)n2nc(CC(=O)NC3CCCCCC3)nc2n1 8.91 µM
COc1ccccc1-c1cn(C(C)(C)C)nc1C 14.1 µM
O=S1(=O)CCOCCCN1Cc1ccccc1Br 12.6 µM
O=C(Nc1ccc(Cl)c(Cl)c1)OCc1cncs1 28.2 µM
Cc1cc(C)cc(Oc2ccccc2CO)c1 14.1 µM
CCN(C(=O)c1ccco1)C1C2CC3CC(C2)CC1C3 (stereo not drawn) 14.1 µM
CC1(c2ccc(NC(=O)c3ccccc3F)cc2)CC1(Cl)Cl (stereo not drawn) 12.6 µM
COC1CCCCC1Nc1cc(C)cc(C)c1 (stereo not drawn) 31.6 µM
CC(Nc1ccccc1)c1cccnc1 (stereo not drawn) 15.8 µM
O=C(CCc1ccccc1)NC(=S)Nc1ccccc1[N+](=O)[O-] 15.8 µM
O=C(CN1N=C(c2ccccc2)CCC1=O)NCc1cccs1 17.8 µM
O=C(Nc1cccc(Cl)c1)OCc1cnc(Cl)s1 31.6 µM
CCN(CC)C(=S)SCC(=O)c1ccccc1 28.2 µM
N#CCc1ccc(Oc2ncc(C(F)(F)F)cc2Cl)cc1 17.8 µM
N#CC(Nc1ccccc1)c1ccccc1OCc1ccccc1 (stereo not drawn) 35.5 µM
CCN(CC)C(=S)SCC(=O)c1ccc(F)cc1 15.8 µM
O=C(NC1C2CC3CC(C2)CC1C3)c1ccc2c(c1)OCO2 (stereo not drawn) 28.2 µM
Cc1ccc(NS(=O)(=O)N2CCOCC2)cc1Cl 12.6 µM
Cc1ccc(-c2ccc(=O)n(CC(=O)NCCC(C)C)n2)cc1 5.01 µM
Nc1nnc(CCC2CCCCC2)s1 10 µM
CC1CCCC(C)N1C(=O)CSc1nnnn1Cc1ccccc1 (stereo not drawn) 8.91 µM
CCOC(=O)c1c(C(C)(C)C)oc2ccc(O)cc12 39.8 µM
O=C(CN1N=C(c2ccc(Cl)cc2)CCC1=O)NCc1ccc(F)cc1 5.82 µM
O=C1C2CC=CCC2C(=O)N1Cc1ccccc1Cl (stereo not drawn) 7.94 µM
Fc1ccccc1SCc1nnc(-c2ccccc2Br)o1 15.8 µM
Cc1csc(Nc2ccccc2)n1 35.5 µM
c1cc2c(cc1NC1CCCCCC1)OCO2 8.91 µM
O=C(Nc1ccc(F)c(Cl)c1)N1CCCCCC1 7.94 µM
O=C(COC(=O)C(O)c1ccccc1)NC12CC3CC(CC(C3)C1)C2 (stereo not drawn) 12.6 µM
Cc1cc(C)cc(NC(=O)N2CCCCCCC2)c1 6.31 µM
Cc1ccc(-c2ccc(=O)n(Cc3ccc(F)cc3)n2)cc1 35.5 µM
Cc1ccc(NC(=O)COC(=O)CSC(=S)N2CCOCC2)cc1 15.8 µM
CC1Cc2ccccc2N1C(=O)CSc1nnnn1C (stereo not drawn) 28.2 µM
Cc1ccc(NC(C)c2cc(Cl)ccc2O)cc1 (stereo not drawn) 17.8 µM
